In the library only some 7.4% were active in any assay of this set; here they are far more common.
Rab9 prom act: Rab9 promoter activation. Huh7 Rab9 promoter-luciferase reporter, luminescence, 24 h. Potency, µM (top dose mostly 9.22 µM), for the others: at the highest dose activation, negative = inhibition, usual class: activators. 2.8% of 320,000 active. AID 485297; further: % of control where 0% means no effect; nearly all actives have a fitted effect of over 60% in size
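Steps: seed 1500 Huh7 Rab9-luc cells per well, rest 2 h at 37 °C; add compound in DMSO; incubate 24 h; add luciferase reagent, 10 min ambient; read luminescence.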
ELG1 genotoxic: induces genotoxicity in HEK293T cells with luciferase-tagged ELG1. HEK293T ELG1-luciferase reporter, luminescence, 16 h. Potency, µM (highest dose often 46 µM), for the others: top-dose activity change, positive = activation, most hits filed as activators. 1.3% of 330,000 active. AID 504466; further: % of control where 0% means no effect; nearly all actives have a fitted effect of over 60% in size
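16 hr compound incubation (37 °C, 5% CO2) of HEK293T cells carrying luciferase-tagged ELG1; luciferase then measured by ONE-Glo luminescence after 30 min at RT.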
p53 reactivation: re-activators of mutant p53 | 0.063% of 320,000 active | H1299 p53-A138V BP100-luciferase reporter, luminescence, 24 h | Potency, µM (titrated, usually from 92.2 µM), inactives show at the highest dose activity change, positive = activation, usual class: activators; further: % of control where 0% means no effect; nearly all actives have a fitted effect of over 45% in size
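p53-null H1299 cells stably carrying temperature-sensitive p53-A138V and a BP100-luciferase reporter were pinned with compounds (4-point, 1:5 series) and held 24 hrs at 37 deg C. Luminescence was read 10 min after detection reagent.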
SMN2 splice enh: enhancers of SMN2 splice variant expression; HEK293 SMN2-luciferase splicing reporter, luminescence, 30-36 h; Potency, µM (top dose mostly 46.1 µM), without a hit: at the top dose activity change, positive = activation, actives largely listed as activators; 2.8% of 210,000 active; further: % of control where 0% means no effect; nearly all actives have a fitted effect of over 55% in size
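qHTS luciferase splicing reporter: luminescence rises when SMN2 exon 7 is included in transfected HEK293 cells. Compound exposure lasted 30-36 h at 37C, with 4.5 mM final sodium butyrate as control, followed by a ONE-Glo read.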
FLuc counter: inhibits or activates purified firefly luciferase, miR-21 counter-screen | purified FLuc, Km substrates, luminescence inhibition | Potency, µM (doses to about 57.5 µM), without a hit: at the highest dose activity change, negative = inhibition, usual class: inhibitors | 6.9% of 360,000 active | P08659;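 further: plate controls were vehicle for no effect and reference inhibitor for full effect; nearly all actives have a fitted effect of over 55% in size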
Target sequence (P08659 whole entry, looked up): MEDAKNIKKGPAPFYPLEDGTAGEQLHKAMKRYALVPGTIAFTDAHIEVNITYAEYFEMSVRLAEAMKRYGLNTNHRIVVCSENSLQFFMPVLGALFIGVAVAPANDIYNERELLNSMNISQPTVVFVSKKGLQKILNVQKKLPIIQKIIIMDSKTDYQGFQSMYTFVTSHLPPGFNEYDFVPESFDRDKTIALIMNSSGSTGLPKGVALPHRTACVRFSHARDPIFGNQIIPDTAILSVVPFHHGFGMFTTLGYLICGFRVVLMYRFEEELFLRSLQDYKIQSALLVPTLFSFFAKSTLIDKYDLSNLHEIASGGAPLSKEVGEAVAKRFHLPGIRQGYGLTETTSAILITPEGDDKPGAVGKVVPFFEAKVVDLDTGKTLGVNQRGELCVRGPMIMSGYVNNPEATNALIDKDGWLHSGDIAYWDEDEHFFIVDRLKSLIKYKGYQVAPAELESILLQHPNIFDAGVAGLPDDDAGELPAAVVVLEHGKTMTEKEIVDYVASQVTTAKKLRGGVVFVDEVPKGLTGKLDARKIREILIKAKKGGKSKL
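Purified P. pyralis luciferase, 10 nM final, with Km-level 10 uM D-luciferin and 10 uM ATP in 50 mM Tris acetate pH 7.5, 10 mM Mg acetate, 0.01% Tween-20, 0.05% BSA; 6-point qHTS titration about 60 µM downward; luminescence read.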
NPC1 promoter act: activators of NPC1 promoter | Huh7 NPC1 promoter luciferase reporter, 24 h | Potency, µM (titrated, usually from 9.22 µM), for inactives: at the highest dose activation, hits mostly activators | 2.4% of 320,000 active; further: % of control where 0% means no effect; nearly all actives have a fitted effect of over 60% in size
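Huh7 reporter cells (NPC1 promoter driving luciferase) are dosed with compound for 24 h at 37 °C, 5% CO2; luciferase detection reagent is then added and luminescence measured after 10 min at ambient temperature.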
The depositor's hits bear a star; [ ] = another dose, or the depositor's remark. The call rests on the fitted dose curve; in most records, active means well fitted curve in the direction sought with a large enough effect; inconclusive means small, poorly fitted or top-dose-only effect, or another doubt; inactive means no such curve, though single readings can be large; an effect the other way counts as inactive or inconclusive. Potency means the concentration at half of the fitted maximal effect.

Screening CCC(CC)C(=O)Nc1cc(-c2cn3cccnc3n2)ccc1OC returned FLuc counter -9%.
COc1cc2c(cc1OC)CN(c1ccc(F)cc1[N+](=O)[O-])CC2 was read as Rab9 prom act inconclusive, ELG1 genotoxic 13%, p53 reactivation 4%, FLuc counter 12µM* and NPC1 promoter act 23%.
`Cc1ccc(N=c2sc(C)c(C)n2C)cc1` gave Rab9 prom act inconclusive, ELG1 genotoxic inconclusive, p53 reactivation inconclusive, SMN2 splice enh inconclusive, FLuc counter 21µM* and NPC1 promoter act inconclusive.
For c1ccc(CCSc2ncnc3nc[nH]c23)cc1 the results were Rab9 prom act inconclusive, ELG1 genotoxic 7%, p53 reactivation inconclusive, SMN2 splice enh -7%, FLuc counter 15µM* and NPC1 promoter act inconclusive.
`Cc1cc(C)cc(C(=N)c2ccccc2Cc2cccc3ccccc23)c1` gave SMN2 splice enh -17%[9.22 µM].
CC1CN(C(=O)CCC(=O)Nc2cc(F)ccc2F)c2ccccc2S1 (stereo not given) was read as FLuc counter -12%.
For CCOC(=O)C1(Cc2cccc(Cl)c2)CCCN(C(=O)c2cc(C)[nH]n2)C1 (stereo not given) the results were Rab9 prom act -1%, ELG1 genotoxic -7%, p53 reactivation -4%, FLuc counter 4% and NPC1 promoter act -1%.
CC1=NN(c2ccccc2)C(=O)/C1=C/N(C)C was read as Rab9 prom act -1%, ELG1 genotoxic 0%, p53 reactivation 0%, FLuc counter -17% and NPC1 promoter act -3%.
COc1cc(/C=N/Nc2ccccc2C(F)(F)F)ccc1O was read as Rab9 prom act inconclusive, ELG1 genotoxic 18%, p53 reactivation 8%, FLuc counter 13µM* and NPC1 promoter act 10%.
Cc1ccc(-n2ncc3c(N4CCN(Cc5ccccc5)CC4)ncnc32)cc1C was read as FLuc counter -13%.
COc1ccc(NC(=O)CNC(=O)Cn2ccc3ccccc3c2=O)cc1OC was read as SMN2 splice enh 20% and FLuc counter -2%.
For CCn1c(=O)n(CC(=O)NCC2CCCO2)c(=O)c2c3c(sc21)COC(C)(C)C3 (stereo not given) the results were Rab9 prom act -12%, ELG1 genotoxic 1%, p53 reactivation -2%, FLuc counter 0% and NPC1 promoter act 1%.
`CCS(=O)(=O)N1CCN(c2nc(-c3ccccc3)cs2)CC1` gave Rab9 prom act 20%, ELG1 genotoxic inconclusive, p53 reactivation 15%, SMN2 splice enh 20%, FLuc counter 19µM* and NPC1 promoter act 21%.
Cc1cccc(C(=O)Nc2nnc(SCC(=O)NC3CC3)s2)c1 was read as Rab9 prom act inconclusive, ELG1 genotoxic inconclusive, p53 reactivation 21%, FLuc counter 19µM* and NPC1 promoter act inconclusive.
`O=C(Nc1ccc(-c2nc3ccccc3s2)c(O)c1)c1ccc(Br)cc1` gave SMN2 splice enh -4% and FLuc counter -2%.
Screening COc1cccc(NC(=O)CSc2cc(C)c3ccccc3n2)c1 returned SMN2 splice enh -13% and FLuc counter -19%.
Screening COC(=O)CC1C(C)(C)C(OC(C)=O)C2CC3C4CC(=O)OC(c5ccoc5)[C@]4(C)CCC3[C@@]1(C)C2=O (stereo not given in full) returned SMN2 splice enh -5%.
Screening CCn1nc(C(=O)OCC(=O)c2ccc3c(c2)OCCO3)c2ccccc2c1=O returned Rab9 prom act -6%, ELG1 genotoxic -1%, p53 reactivation 8%, SMN2 splice enh -7%, FLuc counter 2.4µM* and NPC1 promoter act 0%.
`NC(=O)c1ccc(NC(=O)c2ccc3c(c2)OCO3)cc1` gave Rab9 prom act 1.6µM*, ELG1 genotoxic 18µM*, p53 reactivation 28%, SMN2 splice enh 13µM*, FLuc counter 4.8µM* and NPC1 promoter act 1.3µM*.
`Cc1cccc(N2CCN(C(=O)CCn3c(=O)c4cccn4c4cccnc43)CC2)c1C` gave FLuc counter -9%.
Screening Cc1cccc(C(=O)Nc2c(C(=O)NCc3ccc(Cl)cc3)sc3nc(C)cc(C)c23)c1 returned SMN2 splice enh -6% and FLuc counter -7%.
Screening COCCNC(=O)c1cc(-c2ccc3c(c2)OCO3)on1 returned Rab9 prom act 2.5µM*, ELG1 genotoxic inconclusive, p53 reactivation 20µM*, SMN2 splice enh 11µM*, FLuc counter 6.7µM* and NPC1 promoter act 1.6µM*.
Screening N#C/C(=C\c1cccc(O)c1)c1nc2ccccc2o1 returned Rab9 prom act -10%, ELG1 genotoxic 11%, p53 reactivation 10%, FLuc counter 8.5µM* and NPC1 promoter act -2%.
COc1cc(C(=O)Nc2nc3ccc(S(=O)(=O)N4CCOCC4)cc3s2)cc(OC)c1OC was read as Rab9 prom act -6%, ELG1 genotoxic -4%, p53 reactivation -8%, SMN2 splice enh -12%, FLuc counter -1% and NPC1 promoter act -1%.
`N/C(=N\OC(=O)c1cccc2ccccc12)c1ccccn1` gave Rab9 prom act inconclusive, ELG1 genotoxic 10µM*, p53 reactivation inconclusive, FLuc counter 1.2µM* and NPC1 promoter act inconclusive.
Screening COc1ccc(CC(=O)Nc2cccc(C(=O)Nc3ccccc3C(=O)O)c2)cc1OC returned Rab9 prom act -9%, ELG1 genotoxic -1%, p53 reactivation -3%, SMN2 splice enh 7%, FLuc counter 17µM* and NPC1 promoter act 1%.
For Cc1c(O)ccc(-c2n[nH]c(C(=O)O)c2-c2nc3ccccc3s2)c1O the results were Rab9 prom act 16%, ELG1 genotoxic 13%, p53 reactivation 6%, FLuc counter 17µM* and NPC1 promoter act 0%.
For O=C(OCC(=O)C12CC3CC(CC(C3)C1)C2)c1ccc(O)cc1O the results were Rab9 prom act 18%, ELG1 genotoxic 23µM*, p53 reactivation inconclusive, FLuc counter 19µM* and NPC1 promoter act 6%.
For COC(=O)c1ccc(CSc2nc(-c3ccccc3)cs2)o1 the results were Rab9 prom act 12%, ELG1 genotoxic 12%, p53 reactivation 10%, SMN2 splice enh 2%, FLuc counter 8.5µM* and NPC1 promoter act 12%.
`Cc1cc(N2Cc3ccccc3C2)ccc1C=O` gave Rab9 prom act 0.32µM*, ELG1 genotoxic 5.8µM*, FLuc counter 6.7µM* and NPC1 promoter act inconclusive.
For Nc1[nH]c(N=NC(=O)c2ccc(Cl)cc2)c2ccccc12 the results were Rab9 prom act 20%, ELG1 genotoxic 2%, p53 reactivation 13%, SMN2 splice enh inconclusive, FLuc counter inconclusive and NPC1 promoter act 18%.

Assay outcomes (PubChem BioAssay)
